Most compounds without a hit are left out; they make up all but 2.8% or so of the library.
Giardia killer: kills Giardia lamblia; 340,000 compounds, 0.15% hits; activity change, % at 7.66 µM, hits read low; AID 540267; Giardia lamblia trophozoite viability; in the data active = activity change below about -80%; inconclusive = between about -30% and that limit;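 also: parasites exposed to compound for two days anaerobically before the ATP read; % is scaled to controls: 0 for no effect and ±100 for the full control effect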
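Media and compound were dispensed first, then trophozoites at 100 cells/well; plates sat 48 hrs at 37 deg C without oxygen before ATP luminescence reagent was added and read after 15-30 min at room temperature.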
D3 ag: D3 dopamine receptor (human) agonism; 410,000 compounds, 0.58% hits; D3R DiscoveRx beta-arrestin cells, luminescence, 90 min; max activation, %; in the data active = max activation above about 30%; also: 0% is about no effect
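Agonist mode: compounds and dopamine controls were applied to plated cells for 90 min at 37 degrees C after an overnight attachment at 1500 cells/well. Luminescent read-out followed 30 - 60 minutes at room temperature with DiscoveRx detection reagent.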
DRD3 antagonist: antagonists of human D3 dopamine receptor. P35462. D3R cells, DiscoveRx beta-arrestin luminescence, antagonist mode; stronger effect = lower value. max response, negative = inhibition, %. 360,000 compounds, 2.5% hits; in the data active = max response below about -50%; inconclusive = no clear call, values can overlap the other calls; also: % is scaled to controls: 0 for no effect and ±100 for the full control effect
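Cells expressing the human receptor were seeded at 1500 cells/well, incubated overnight at 37 degrees C in 5% CO2, then exposed to library compounds with dopamine controls for 90 minutes at 37 degrees C before luminescent detection.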
B2AR arrestin: recruits beta-arrestin to the human beta2-adrenergic receptor | 330,000 compounds, 0.02% hits | P07550 | beta-arrestin recruitment to beta2AR, cell-based reporter | Potency, µM (titrated, usually from 46.1 µM), for inactives: top-dose activation, hits mostly activators; active = well fitted activation curve with a large enough effect; inconclusive = small, poorly fitted or top-dose-only effect;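 also: potency is read from the fitted curve at half-maximal effect; 0% = DMSO controls and full agonism = EC100 isoproterenol or metaproterenol; nearly all actives have a fitted effect of over 65% in size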
Target sequence (P07550 whole entry, looked up): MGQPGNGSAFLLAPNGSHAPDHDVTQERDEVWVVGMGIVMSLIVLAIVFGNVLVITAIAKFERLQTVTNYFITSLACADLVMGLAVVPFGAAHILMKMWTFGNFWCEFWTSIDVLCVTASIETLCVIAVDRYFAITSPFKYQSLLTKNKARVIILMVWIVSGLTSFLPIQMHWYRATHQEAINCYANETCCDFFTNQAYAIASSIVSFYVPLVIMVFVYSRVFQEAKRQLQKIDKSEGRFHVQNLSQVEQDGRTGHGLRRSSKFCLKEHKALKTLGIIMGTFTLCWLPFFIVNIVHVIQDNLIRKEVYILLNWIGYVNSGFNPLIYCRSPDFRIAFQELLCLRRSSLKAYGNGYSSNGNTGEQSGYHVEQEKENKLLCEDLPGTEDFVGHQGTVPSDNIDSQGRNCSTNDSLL
Starred values were filed as active, the others as inactive; ? = inconclusive; . = no result given; ! = not active in a repeat.

SMILES | Giardia killer | D3 ag | DRD3 antagonist | B2AR arrestin
CC(=O)[C@@]1(O)CC[C@H]2[C@@H]3C=C(Cl)C4=CC(=O)CC[C@]4(C)[C@H]3CC[C@@]21C | . | -15 | . | .
COC(=O)C1=C[C@@H](C(=O)OC)[C@@H]2C3=C(C(=O)[C@@]2(C)NC(=O)c2ccccc2)[C@H](C)[C@@H]2C(=O)N(Cc4ccccc4)C(=O)[C@@H]2[C@@H]3C1 | 20 | . | . | .
O=C(NCCc1ccccc1)c1ccc2c(c1)OCCO2 | -81* | -4 | -12 | 0%
O=C(O)CC/C=C\CC[C@@H]1[C@@H](N2CCCCC2)[C@@H](O)C[C@@H]1OCc1ccc(-c2ccccc2)cc1 | . | -8 | . | .
CCCCNCCCOc1ccc(C)cc1Br | -7 | 0 | -67* | -1%
O=C(CSc1nc(O)c(-c2ccccc2)c(=O)[nH]1)N1CCOCC1 | -3 | 3 | 4 | 0%
C(=Cc1cccnc1)c1ccncc1 | -9 | 14 | 19 | .
CC(C)(C)CC(=O)OCC(=O)[C@@]12OC(C)(C)O[C@@H]1C[C@H]1[C@@H]3CCC4=CC(=O)C=C[C@]4(C)[C@@]3(F)[C@@H](O)C[C@@]12C | . | -7 | . | .
O=C(Nc1ccc(NC(=O)c2cccs2)cc1)c1ccc(Br)cc1 | . | 7 | . | .
CC(C)C[C@@H](CN)NC(=O)c1nc[nH]c1C(=O)N[C@@H](CC(C)C)C(=O)CNC[C@H](C)NC(=O)c1nc[nH]c1C(=O)N[C@@H](CC(=O)O)C(=O)O | 9 | 46* | 2 | .
O=C(c1cc(C2CCCCN2C(=O)CCCc2ccccc2)on1)N1CCOCC1 (stereo not drawn) | . | -7 | -51* | .
CCc1nc2cccnc2n1-c1ccc(CC(=O)Nc2ccccc2Cl)cc1 | . | 0 | . | .
Cc1ccc(C2=Nn3c(COc4ccc(Cl)cc4)nnc3SC2CC(=O)O)cc1 (stereo not drawn) | -19 | 32* | -3 | 0%
CCC(CC)NCc1ccc2c(c1)c1ccccc1n2CC | 16 | -7 | 0 | 0%
Cc1ccc(-n2c(-c3ccccc3)c[nH]c2=S)cc1 | 9 | 41* | 0 | 0%
CC1(C)C2CCC1(C)C(NC(=O)COC(=O)c1ccc(S(C)(=O)=O)c([N+](=O)[O-])c1)C2 (stereo not drawn) | -3 | . | . | .
O=C(NCCN1CCN(c2cccc(Cl)c2)CC1)c1ccc(CSc2nc3ccncc3[nH]2)cc1 | -3 | 49* | -21 | 0%
Cc1c(C(=O)OCCN2CCCCC2)oc2ccccc12 | 4 | -4 | -61* | 0%
COc1ccccc1CNC(=O)c1nnn(CC(=O)Nc2c(C)cccc2C)c1N | . | -17 | . | .
CC1(C)CC(=O)c2cc(C(=O)Nc3ccc(Cl)cc3)c(=O)[nH]c2C1 | . | 4 | . | .
CC(=O)NC1(C2CCCCC2=O)CCCCC1 (stereo not drawn) | 20 | -1 | -65* | 0%
CC1CCCN(S(=O)(=O)c2ccc3c(c2)CCN3C(=O)CCC(=O)O)C1 (stereo not drawn) | . | 14 | . | .
COc1ccc(C2Nc3ccccc3C(=O)N2Cc2ccco2)cc1 (stereo not drawn) | 10 | . | . | .
CCNC(=S)Nc1ccc(N(c2ccccc2)C(C)C)cc1 | -4 | -13 | -23 | 0%
CCCCN=C(Nc1ccc(Cl)cc1)c1cccnc1 | -20 | -9 | -64* | -1%
SMILES | Giardia killer | D3 ag | DRD3 antagonist | B2AR arrestin
CNC(=O)C1(C(F)(F)F)C/C(=C\Cc2ccccc2)CCCO1 (stereo not drawn) | -12 | . | . | .
CCCn1c(/C=C/c2ccccc2)nc2ccccc21 | -8 | 31*! | 22 | 0%
CCN(CC)S(=O)(=O)c1ccc(O)c(NC(=O)CN2CCc3ccccc3C2)c1 | 12 | 1 | 8 | 0%
CCN(c1ccccc1)S(=O)(=O)c1ccc(C(=O)Nc2nnc(CSC)o2)cc1 | 10 | -1 | -1 | 0%
Oc1c(C(c2ccc(Cl)cc2)N2CCCC2)cc(Cl)c2cccnc12 (stereo not drawn) | 7 | -9 | -106* | 0%
C=CCNCCOCCOc1ccc(Cl)cc1C(C)(C)C | -12 | -20 | -58* | 0%
COc1ccc(Cc2nnc(Nc3ccc(C)cc3C)[nH]c2=O)cc1 | -4 | -2 | -61* | 6%
CC(=O)NCC(=O)NC1CCCc2c1cnn2-c1ccc(C(C)(C)C)cc1 (stereo not drawn) | 15 | 6 | 13 | 0%
CC[C@H]1OC(=O)[C@H](C)C(=O)[C@H](C)[C@@H](O[C@@H]2O[C@H](C)C[C@H](N(C)C)[C@H]2O)[C@](C)(OC)C[C@@H](C)C(=O)[C@H](C)[C@H]2N(CCCCn3cnc(-c4cccnc4)c3)C(=O)O[C@]12C | . | -5 | . | .
